Experimental data: PubChem BioAssay (EPA / NIEHS)
Results filed as inconclusive are left out. The source made the active and inactive calls. Rule for the calls: active = hit-call score of the fitted dose curve at least 0.9, where 1 is the maximum; inconclusive = response in the unintended direction; inactive = score below 0.9.

test: Tanguay_ZF_120hpf_JAW_legacy: (Legacy) Oregon State University Tanguay Lab 120 Hour Post-fertilization zebrafish Assay for Jaw Malformation (AID 2283638);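 for AC50: active means more embryos with jaw malformation than DMSO controls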
Procedure: Tanguay_ZF_120hpf_legacy is a whole embryo, multiplexed endpoint assay using zebrafish larvae exposed for 120 hours post fertilization on a 96-well plate.Tanguay_ZF_120hpf_JAW_legacy is one of one assay component(s) measured or calculated from the Tanguay_ZF_120hpf_legacy assay. It is designed to make measurements of zebrafish development as detected with brightfield microscopy of developing zebrafish embryos.Data from the assay component Tanguay_ZF_120hpf_JAW_legacy was analyzed into 1 assay endpoints. This assay endpoint, Tanguay_ZF_120hpf_JAW_legacy, was analyzed in the positive analysis fitting direction relative to DMSO as the negative control and baseline of activity. Using a type of morphology reporter, gain-of-signal activity can be used to understand changes in developmentals as they relate to the whole embryo. To generalize the intended target to other relatable targets, this assay endpoint is annotated to the zebrafish development intended target family, where the subfamily is embryonic jaw development.
Zebrafish husbandry: Tropical 5D wild-type adult zebrafish were housed in at an approximate density of 1000 per 100 gallon tank at the Sinnhuber Aquatic Research Laboratory, Oregon State University, Corvallis, OR. Each tank was kept at standard laboratory conditions of 28C on a 14-h light/10-h dark photoperiod in fish water consisting of reverse osmosis water supplemented with a commercially available salt (Instant Ocean). Spawning funnels were placed into the tanks the night prior, and embryos were collected and staged. To increase bioavailability, the chorion was enzymatically removed using pronase (63.6mg/ml, >/= 3.5U/mg, Sigma-Aldrich: P5147) at 4 hours post fertilization (hpf) using a custom automated dechorionator.Chemical exposures: Six hpf dechorionated embryos were placed 1 embryo per well in a 96-well plate prefilled with 90 ul of EM using automated embryo placement systems (AEPS). Ten microliters of each row of dilution plate 2 was added to 2 exposure plates. The final DMSO concentration used was 0.64% (vol/vol). Thirty-two embryos were also exposed to 5uM trimethyltin chloride (positive control). Plates were sealed to prevent evaporation and foil covered to reduce light exposure and kept in a 28C incubator. Embryos were statically exposed until 120 hpf. At 24 hpf, embryos were assessed for photomotor response using a custom photomotor response analysis tool (PRAT) and for developmental toxicity endpoints (MO24: mortality at 24 hpf, DP: developmental progression, SM: spontaneous movement, and NC: notochord distortion). At 120 hpf, locomotor activity was measured using Viewpoint Zebralab and assessed for 18 endpoints. Zebrafish acquisition and analysis program (ZAAP), a custom program designed to inventory, acquire, and manage zebrafish data, was used to collect developmental endpoints as either present or absent (i.e., binary responses were recorded). If mortality occurred for an embryo (at either 24 or 120 hpf), the non-mortality endpoints were not measured.

Row | SMILES | outcome | AC50
1 | C=CC(N)=O | inactive | –
2 | Clc1ccc(Cl)cc1 | inactive | –
3 | CCCCCCCCOC(=O)c1ccccc1C(=O)OCCCCCCCC | inactive | –
4 | NS(=O)(=O)C(F)(F)C(F)(F)C(F)(F)C(F)(F)C(F)(F)C(F)(F)C(F)(F)C(F)(F)F | inactive | –
5 | C=CC(=O)NCNC(=O)C=C | inactive | –
6 | Cc1ccc(O)c(C)c1 | inactive | –
7 | ClC(Cl)=C(c1ccc(Cl)cc1)c1ccc(Cl)cc1 | inactive | –
8 | O=C(O)C(F)(F)C(F)(F)C(F)(F)C(F)(F)C(F)(F)C(F)(F)C(F)(F)C(F)(F)F | inactive | –
9 | Oc1c(Cl)c(Cl)c(Cl)c(Cl)c1Cl | inactive | –
10 | Cc1ccccc1[N+](=O)[O-] | inactive | –
11 | CCC(=O)O[C@H]1CC[C@H]2[C@@H]3CCC4=CC(=O)CC[C@]4(C)[C@H]3CC[C@]12C | inactive | –
12 | CCCN(CCC)N=O | inactive | –
13 | CCSC(=O)N(CC)C1CCCCC1 | inactive | –
14 | O=C(O)C(F)(F)C(F)(F)C(F)(F)C(F)(F)C(F)(F)C(F)(F)C(F)(F)C(F)(F)C(F)(F)F | inactive | –
15 | C1CC2OC2CC1C1CO1 (stereo not given) | inactive | –
16 | CCCCCCCCCC[N+](C)(C)CCCCCCCCCC | inactive | –
17 | O=C(N[C@H]1CN2CCC1CC2)c1cc2ccoc2cn1 | inactive | –
18 | Oc1ccc(C(c2ccc(O)cc2)(C(F)(F)F)C(F)(F)F)cc1 | – | 54.7 µM (active)
19 | C[C@]12CCC(=O)C=C1CC[C@@H]1[C@@H]2CC[C@@]2(C)[C@H]1CC[C@]2(C)O | inactive | –
20 | CCCCCCCCCc1ccc(O)cc1 | inactive | –

Row | SMILES | outcome | AC50
21 | Cc1cc(O)ccc1Cl | inactive | –
22 | O=C(NC(=O)c1c(F)cccc1F)Nc1cc(Cl)c(OC(F)(F)C(F)F)c(Cl)c1 | inactive | –
23 | Cc1cc2c3c(c1)C(c1ccccc1)=N[C@@H](NC(=O)c1ccncc1)C(=O)N3CC2 | inactive | –
24 | Oc1ccc(Cl)cc1Cl | inactive | –
25 | COS(=O)(=O)OC | inactive | –
26 | CN(C)CCO | inactive | –
27 | ClC1=C(Cl)[C@]2(Cl)[C@@H]3[C@H]4C[C@H]([C@@H]5O[C@H]45)[C@@H]3[C@@]1(Cl)C2(Cl)Cl | inactive | –
28 | CC1=C2C[C@H]3[C@@H](CC=C4C[C@@H](O)CC[C@@]43C)[C@@H]2CC[C@]12O[C@@H]1C[C@H](C)CN[C@H]1[C@H]2C | – | 25.9 µM (active)
29 | Nn1cnnc1 | inactive | –
30 | O=S(=O)(O)C(F)(F)C(F)(F)C(F)(F)C(F)(F)C(F)(F)C(F)(F)F | inactive | –
31 | N#Cc1ccc(N(CC(N)=O)CC(F)(F)F)cc1C(F)(F)F | inactive | –
32 | CCCCCCOC(=O)c1ccccc1C(=O)OCCCCCC | inactive | –
33 | Cc1cc(-c2ccc(N)c(C)c2)ccc1N | inactive | –
34 | Cc1ccccc1O | inactive | –
35 | C[C@]12CCC(=O)C=C1CC[C@@H]1[C@@H]2CC[C@]2(C)C(=O)CC[C@@H]12 | – | 38.3 µM (active)
36 | O=S(=O)(O)C(F)(F)C(F)(F)C(F)(F)C(F)(F)F | inactive | –
37 | CO/C=C(/C(=O)OC)c1ccccc1COc1cccc(C(F)(F)F)n1 | – | 2.66 µM (active)
38 | O=NN(c1ccccc1)c1ccccc1 | inactive | –
39 | Nc1ccc(-c2ccc(N)cc2)cc1 | inactive | –
40 | CCOCCOC(C)=O | inactive | –
